Measured values: PubChem BioAssay (NCATS)
Several values for one entry are separate records, joined by “and”; a condition that tells them apart may be missing. Equal entries are not always repeated. Inconclusive results are not listed. Activity calls are given as the source filed them. Unless noted, the call rests on the fitted dose curve; in most records, active means well fitted curve in the direction sought with a large enough effect; inconclusive means small, poorly fitted or top-dose-only effect, or another doubt; inactive means no such curve, though single readings can be large; an effect the other way counts as inactive or inconclusive.

How the values were obtained:
[1] = qHTS assay for small molecule antagonists of peroxisome proliferator-activated receptor delta signaling (AID 588535; active means well fitted inhibition curve with a large enough effect in the signal ratio, with a control signal flat, not every such curve was filed as active; the % refers to the signal ratio;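 on max response: cells co-treated with a PPAR-delta agonist as stimulator during compound exposure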); settings: HEK293T PPARd-UAS-bla, beta-lactamase FRET ratio, 18 h; 460 nm channel
Method in brief: (§1)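 Antagonist-mode beta-lactamase reporter (GeneBLAzer PPAR-delta-UAS-bla) in HEK293T cells, 2% charcoal/dextran FBS, 4000 cells/well. Compound titrations, 18 h at 37 C; CCF4 ratio read, IC50 and efficacy from Hill fits.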

[2] = biological target: Peroxisome proliferator-activated receptor delta (Homo sapiens) (UniProt Q03181); assay: as above; settings: HEK293T PPARd-UAS-bla, beta-lactamase FRET ratio, 18 h; series mostly up to 76.7 µM
Method in brief: as §1

[3] = biological target: Peroxisome proliferator-activated receptor gamma (Homo sapiens) (UniProt P37231); assay: qHTS assay for small molecule agonists of peroxisome proliferator-activated receptor gamma signaling (AID 588536; active means well fitted curve in the direction sought with a large enough effect in the signal ratio, with a control signal flat, not every such curve was filed as active; the % refers to the signal ratio;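 further: 0% = DMSO basal wells and 100% = rosiglitazone at 2 µM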); settings: HEK293 PPARg-UAS-bla, beta-lactamase ratio, 16 h, percent of rosiglitazone response, DMSO as zero; series mostly up to 76.7 µM
Method in brief: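 GeneBLAzer PPAR-gamma-UAS-bla HEK293 cells in 1% charcoal/dextran-treated FBS medium were treated 16 h at 37 C with compounds. Beta-lactamase activity was read by CCF4 ratio (460/530 nm). Response was normalized to 2 uM rosiglitazone (100%) and DMSO, then Hill-fitted for EC50 and efficacy.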

[4] = biological target: Peroxisome proliferator-activated receptor gamma (Homo sapiens) (UniProt P37231); assay: qHTS assay for small molecule antagonists of peroxisome proliferator-activated receptor gamma signaling (AID 588537; active means well fitted inhibition curve with a large enough effect in the signal ratio, with a control signal flat, not every such curve was filed as active; the % refers to the signal ratio;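 further: reporter cells co-stimulated with 50 nM rosiglitazone agonist during compound treatment; % of control where 0% means no effect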); settings: HEK293 PPARg-UAS-bla, beta-lactamase ratio, antagonist mode; series mostly up to 76.8 µM
Method in brief: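 PPARγ-UAS-bla HEK293 cells (3000/well) in 1% charcoal/dextran-stripped FBS are treated with compound, then stimulated with 50 nM rosiglitazone for 16 h at 37 °C. Read-out is CCF4 β-lactamase fluorescence after 2 h at RT. IC50 comes from Hill fits normalised to rosiglitazone and DMSO.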

[5] = qHTS assay for small molecule agonists of retinoid X receptor alpha signaling (AID 588544; calls by dose curve;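 on activation: 0% = DMSO basal wells and 100% = reference agonist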); settings: HEK293T RXRa-UAS-bla, beta-lactamase reporter, 18 h; 530 nm emission
[6] = biological target: Retinoic acid receptor RXR-alpha (Homo sapiens) (UniProt P19793); assay: as above; settings: HEK293T RXRa-UAS-bla, beta-lactamase reporter, 18 h; series mostly up to 76.7 µM
[7] = biological target: Thyroid hormone receptor beta (Homo sapiens) (UniProt P10828); assay: qHTS assay for small molecule agonists of thyroid hormone receptor beta signaling (AID 588545; calls by dose curve;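 further: 0% = DMSO only and 100% = 10 nM T3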); settings: TR-UAS-bla GripTite HEK 293, beta-lactamase ratio, agonist mode, 18 h, percent of T3 response, DMSO as zero; series mostly up to 76.7 µM
Method in brief: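 TR-UAS-bla-GripTite HEK 293 cells in medium with 2% charcoal/dextran FBS, 0.1 mM NEAA and 1 mM sodium pyruvate were treated with titrated compounds for 18 hrs at 37 C. Beta-lactamase reporter was read with CCF4 dye (ex 405, em 460/530 nm); EC50 from Hill fits.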

[8] = qHTS assay for small molecule antagonists of retinoid X receptor alpha signaling (AID 588546; active means well fitted inhibition curve with a large enough effect in the signal ratio, with a control signal flat, not every such curve was filed as active; the % refers to the signal ratio;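 further: cells stimulated with 9-cis-retinoic acid as agonist; on the % scale 0 is the no-effect control and ±100 the full control effect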); settings: HEK293T RXRa-UAS-bla, beta-lactamase ratio, antagonist mode; measured here: W530 green channel, cytotoxicity proxy
Method in brief: (§2)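 Beta-lactamase reporter inhibition, read as CCF4 fluorescence ratio (ex 405, em 460/530 nm) after 2 h at RT. HEK293T UAS-bla cells, 2500/well, were stimulated with 9-cis-RA at 500 or 100 nM final alongside test compound for 18 h at 37 C.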

[9] = biological target: Retinoic acid receptor RXR-alpha (Homo sapiens) (UniProt P19793); assay: as above; settings: HEK293T RXRa-UAS-bla, beta-lactamase ratio, antagonist mode
Method in brief: as §2

[10] = biological target: Thyroid hormone receptor beta (Homo sapiens) (UniProt P10828); assay: qHTS assay for small molecule antagonists of thyroid hormone receptor beta signaling (AID 588547; active means well fitted inhibition curve with a large enough effect in the signal ratio, with a control signal flat, not every such curve was filed as active; the % refers to the signal ratio;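 further: cells stimulated with 0.4 nM T3 agonist during compound exposure; on the % scale 0 is the no-effect control and ±100 the full control effect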); settings: TR-UAS-bla HEK293, beta-lactamase ratio, antagonist mode, 18 h
Method in brief: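 TR-UAS-bla GripTite HEK293 cells in 2% charcoal/dextran FBS medium; compounds 0.59 nM to 92 uM with T3 at 0.4nM final, 18 h at 37 C. Beta-lactamase read by CCF4 fluorescence (460/530 nm); Hill fits gave IC50 and efficacy.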

[11] = biological target: Voltage-gated inwardly rectifying potassium channel KCNH2 (Homo sapiens) (UniProt Q12809); assay: qHTS Assay for Small Molecule Inhibitors of the Human hERG Channel Activity (AID 588834); settings: U2OS BacMam hERG, FluxOR thallium flux fluorescence; series mostly up to 92.2 µM;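 further: top concentration of the series differs between compounds; on the % scale 0 is the no-effect control and ±100 the full control effect; lower thallium flux fluorescence means stronger hERG block; nearly all actives have a fitted effect of over 50% in size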
Method in brief: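 Concentration-response qHTS measuring drop in thallium-sensitive dye signal. U2OS cells carrying BacMam hERG; compound exposure ~10 min, then stimulation buffer and 2 min read at 1 sec intervals.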

[12] = qHTS assay for small molecule agonists of the antioxidant response element (ARE) signaling pathway (AID 651741; active means well fitted activation curve with a large enough effect in the signal ratio; the % refers to the signal ratio; further: % of control where 0% means no effect); settings: HepG2 ARE-bla reporter, beta-lactamase FRET ratio, 16 h; series mostly up to 96 µM
Method in brief: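 CellSensor ARE-bla HepG2 cells (2,000/well) carrying ARE-driven beta-lactamase, exposed 16 h at 37 C. LiveBLAzer B/G FRET substrate added for 2 h at room temperature; fluorescence intensity read.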

[13] = qHTS assay for small molecule activators of the p53 signaling pathway (AID 651743; active means well fitted activation curve with a large enough effect in the signal ratio, not every such curve was filed as active; the % refers to the signal ratio; further: % of control where 0% means no effect); settings: HCT-116 p53RE-bla, beta-lactamase FRET ratio, 16 h; activation: stronger effect = higher value
Method in brief: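 p53RE-bla HCT-116 cells carrying a beta-lactamase reporter under p53 response elements were exposed to compounds for 16 hours at 37 C. Reporter activity read as fluorescence after 2 hours at room temperature with LiveBLAzer B/G FRET substrate.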

[14] = qHTS assay for small molecule disruptors of the mitochondrial membrane potential - 5 hr assay (AID 651755; calls by dose curve; further: on the % scale 0 is the no-effect control and ±100 the full control effect; nearly all actives have a fitted effect of over 40% in size); settings: JC-1-type ratio dye; series mostly up to 92.2 µM
Method in brief: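 HepG2 cells (2,000/well), attached overnight, exposed to compound 5 hr at 37C, then Mito-MPS dye 30 min. Fluorescence read for monomers (490/535 nm) and aggregates (540/590 nm).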

[15] = biological target: Tumor necrosis factor (Homo sapiens) (UniProt P01375); assay: qHTS assay to identify small molecules that stimulate Tumor Necrosis Factor-alpha (TNF-alpha) secretion (AID 651757; active means well fitted curve in the direction sought with a large enough effect in the signal ratio; the % refers to the signal ratio; further: 0% is about no effect); settings: Human cells, HTRF 665/615 ratio; series mostly up to 92.2 µM
Method in brief: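 Read-out is HTRF, a TR-FRET sandwich of cryptate- and XL665-labeled anti-TNF-alpha antibodies detecting cytokine secreted by THP-1 cells. Cells had been incubated with test compounds at 37 C for 17 hrs beforehand.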

[16] = qHTS assay for environmental chemicals that activate the Aryl hydrocarbon Receptor (AhR) signaling pathway (AID 651777); settings: 1A2-DRE human hepatoma cells, luciferase, 24 h; activation: stronger effect = higher value; further: % of control where 0% means no effect; nearly all actives have a fitted effect of over 15% in size
Method in brief: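 Concentration–response screening used 1,200 1A2-DRE cells per well, 24 hr compound exposure (37 C, 5% CO2), and One-Glo luminescence as the AhR-driven CYP1A2 reporter signal.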

[17] = biological target: Peroxisome proliferator-activated receptor alpha (Homo sapiens) (UniProt Q07869); assay: qHTS assay for small molecule agonists of the peroxisome proliferator-activated receptor alpha (PPARalpha) signaling pathway (AID 651778); settings: PathHunter PPARalpha complementation, chemiluminescence, 6 h; max response: stronger effect = higher value; further: % of control where 0% means no effect
Method in brief: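 Enzyme-fragment complementation assay in which ligand-bound PPARalpha translocates and forms an active enzyme that generates chemiluminescence. Cells were plated overnight, exposed to compound for 6 hr at 37 C, and then given detection reagent for 60 min at room temperature.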

[18] = qHTS assay for small molecule antagonists of the retinoid-related orphan receptor gamma (ROR-gamma) signaling pathway - cell viability counter screen (AID 720652; active means well fitted curve in the direction sought with a large enough effect in the repeat runs; an effect the other way counts as inactive or inconclusive;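 further: compound exposure lasted 16 hr before ATP read; on the % scale 0 is the no-effect control and ±100 the full control effect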); settings: RORgamma reporter cell line viability counter screen; series mostly up to 92.2 µM
Method in brief: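 Luminescence from CellTiter-Glo after 30 min at room temperature reported cellular ATP as the cytotoxicity measure. Cells were the CHO reporter line with doxycycline-induced ROR-gamma expression, exposed to compound for 16 hr at 37 C.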

[19] = qHTS assay for small molecule agonists of the antioxidant response element (ARE) signaling pathway measured by Nrf2-dependant transcriptional activity - cell viability counter screen (AID 720653; active means well fitted curve in the direction sought with a large enough effect in the repeat runs; an effect the other way counts as inactive or inconclusive; further: on the % scale 0 is the no-effect control and ±100 the full control effect); settings: ARE-bla HepG2 viability, CellTiter-Glo ATP luminescence, 16 h; max response: stronger effect = lower value
Method in brief: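 ARE-bla HepG2 cells treated with compounds for 16 h at 37C; this counter screen measures viability as intracellular ATP by CellTiter-Glo luminescence after 30 min at room temperature.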

[20] = qHTS assay for cell viability of HEK293 cells (AID 743288); settings: ATP luminescence (CellTiter-Glo), 18 h; max response: stronger effect = lower value; further: on the % scale 0 is the no-effect control and ±100 the full control effect; nearly all actives have a fitted effect of over 50% in size
Method in brief: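 Environmental chemicals tested in qHTS format against parental HEK293 cells; 18 h treatment, 37 C; read-out ATP luminescence (CellTiter-Glo), 30 min RT development.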

[21] = biological target: Nuclear receptor subfamily 1 group I member 2 (Rattus norvegicus) (UniProt Q9R1A7); assay: qHTS assay for small molecule activators of the rat pregnane X receptor (rPXR) signaling pathway (AID 651751; call rule not given here; further: 0% is about no effect); settings: rPXR reporter cells, luciferase (One-Glo), 24 h
[22] = qHTS assay for small molecule activators of the human pregnane X receptor (PXR) signaling pathway (AID 720659; call rule not given here; further: 0% is about no effect); settings: DPX-2 HepG2 CYP3A4-luciferase, 24 h; series mostly up to 92.3 µM

Thyroid hormone receptor beta (Homo sapiens), sequence (P10828 whole entry, looked up): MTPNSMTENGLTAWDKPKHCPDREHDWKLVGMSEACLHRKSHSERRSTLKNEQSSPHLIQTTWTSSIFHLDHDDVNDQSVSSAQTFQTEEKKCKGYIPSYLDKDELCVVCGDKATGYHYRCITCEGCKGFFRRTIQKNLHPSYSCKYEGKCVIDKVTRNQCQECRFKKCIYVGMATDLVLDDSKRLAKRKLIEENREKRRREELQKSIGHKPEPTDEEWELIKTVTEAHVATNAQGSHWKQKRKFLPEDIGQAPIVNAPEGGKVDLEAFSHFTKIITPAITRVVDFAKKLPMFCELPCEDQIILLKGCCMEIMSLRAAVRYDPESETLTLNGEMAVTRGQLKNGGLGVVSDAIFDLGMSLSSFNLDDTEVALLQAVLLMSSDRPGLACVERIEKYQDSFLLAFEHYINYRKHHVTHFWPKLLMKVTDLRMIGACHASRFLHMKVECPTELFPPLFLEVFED
Peroxisome proliferator-activated receptor gamma (Homo sapiens), sequence (P37231 whole entry, looked up): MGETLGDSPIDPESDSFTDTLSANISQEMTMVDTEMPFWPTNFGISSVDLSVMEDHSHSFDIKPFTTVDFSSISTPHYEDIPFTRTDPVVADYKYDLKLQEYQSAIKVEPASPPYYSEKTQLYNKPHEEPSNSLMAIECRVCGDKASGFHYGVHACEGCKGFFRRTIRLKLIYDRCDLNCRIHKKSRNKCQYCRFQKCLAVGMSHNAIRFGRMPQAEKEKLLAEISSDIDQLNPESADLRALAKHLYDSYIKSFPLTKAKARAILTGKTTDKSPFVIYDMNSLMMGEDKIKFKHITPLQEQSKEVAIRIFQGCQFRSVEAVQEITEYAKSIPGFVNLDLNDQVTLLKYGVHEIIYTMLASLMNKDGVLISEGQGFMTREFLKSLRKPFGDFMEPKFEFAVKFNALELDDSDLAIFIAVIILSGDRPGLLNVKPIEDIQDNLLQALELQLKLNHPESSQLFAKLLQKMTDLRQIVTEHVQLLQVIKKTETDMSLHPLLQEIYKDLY
Retinoic acid receptor RXR-alpha (Homo sapiens), sequence (P19793 whole entry, looked up): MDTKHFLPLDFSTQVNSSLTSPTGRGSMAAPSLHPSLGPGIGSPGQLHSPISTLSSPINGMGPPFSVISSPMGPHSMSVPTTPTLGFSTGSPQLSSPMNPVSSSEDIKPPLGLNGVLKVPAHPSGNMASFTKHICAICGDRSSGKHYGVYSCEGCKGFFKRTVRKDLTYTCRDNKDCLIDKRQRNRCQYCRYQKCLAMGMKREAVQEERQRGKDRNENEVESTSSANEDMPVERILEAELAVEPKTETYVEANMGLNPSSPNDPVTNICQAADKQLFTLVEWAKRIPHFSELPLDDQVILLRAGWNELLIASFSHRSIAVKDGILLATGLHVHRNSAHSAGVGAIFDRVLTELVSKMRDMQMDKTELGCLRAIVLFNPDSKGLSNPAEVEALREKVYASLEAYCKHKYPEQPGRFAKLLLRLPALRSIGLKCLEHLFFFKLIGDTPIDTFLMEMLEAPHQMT
Nuclear receptor subfamily 1 group I member 2 (Rattus norvegicus), sequence (Q9R1A7 whole entry, looked up): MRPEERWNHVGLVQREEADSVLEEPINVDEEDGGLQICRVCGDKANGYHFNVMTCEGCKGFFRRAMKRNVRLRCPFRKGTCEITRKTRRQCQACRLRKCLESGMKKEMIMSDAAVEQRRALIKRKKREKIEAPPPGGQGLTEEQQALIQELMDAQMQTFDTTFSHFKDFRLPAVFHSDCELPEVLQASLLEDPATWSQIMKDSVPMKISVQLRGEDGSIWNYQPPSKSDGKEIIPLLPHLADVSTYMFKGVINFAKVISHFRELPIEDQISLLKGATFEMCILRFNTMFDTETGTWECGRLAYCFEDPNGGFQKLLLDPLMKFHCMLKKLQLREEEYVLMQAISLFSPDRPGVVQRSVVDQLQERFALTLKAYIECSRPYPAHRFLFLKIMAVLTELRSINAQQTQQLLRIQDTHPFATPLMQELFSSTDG
Peroxisome proliferator-activated receptor alpha (Homo sapiens), sequence (Q07869 whole entry, looked up, the tested form may be a part): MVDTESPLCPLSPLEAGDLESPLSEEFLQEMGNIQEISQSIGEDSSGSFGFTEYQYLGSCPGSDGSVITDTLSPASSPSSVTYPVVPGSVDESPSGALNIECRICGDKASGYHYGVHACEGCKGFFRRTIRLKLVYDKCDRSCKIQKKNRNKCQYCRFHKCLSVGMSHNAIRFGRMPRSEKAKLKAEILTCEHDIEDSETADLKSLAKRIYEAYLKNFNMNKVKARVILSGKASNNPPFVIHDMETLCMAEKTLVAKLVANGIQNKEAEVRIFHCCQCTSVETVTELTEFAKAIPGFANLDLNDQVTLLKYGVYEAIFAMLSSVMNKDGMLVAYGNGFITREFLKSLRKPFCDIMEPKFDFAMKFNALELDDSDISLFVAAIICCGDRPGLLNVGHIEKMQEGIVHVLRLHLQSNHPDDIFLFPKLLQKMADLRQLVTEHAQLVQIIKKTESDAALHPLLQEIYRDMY
Peroxisome proliferator-activated receptor delta (Homo sapiens), sequence (Q03181 whole entry, looked up): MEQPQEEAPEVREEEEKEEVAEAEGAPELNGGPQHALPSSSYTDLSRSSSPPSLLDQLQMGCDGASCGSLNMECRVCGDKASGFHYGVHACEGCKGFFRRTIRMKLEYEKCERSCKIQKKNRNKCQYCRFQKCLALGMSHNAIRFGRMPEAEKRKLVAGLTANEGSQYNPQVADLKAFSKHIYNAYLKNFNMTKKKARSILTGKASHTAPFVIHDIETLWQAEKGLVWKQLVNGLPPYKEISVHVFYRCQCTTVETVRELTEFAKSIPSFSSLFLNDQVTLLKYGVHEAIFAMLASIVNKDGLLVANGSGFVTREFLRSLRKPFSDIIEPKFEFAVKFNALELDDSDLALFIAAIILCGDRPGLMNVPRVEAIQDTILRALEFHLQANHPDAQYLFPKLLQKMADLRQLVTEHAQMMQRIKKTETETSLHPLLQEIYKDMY
Voltage-gated inwardly rectifying potassium channel KCNH2 (Homo sapiens), sequence (Q12809 whole entry, looked up): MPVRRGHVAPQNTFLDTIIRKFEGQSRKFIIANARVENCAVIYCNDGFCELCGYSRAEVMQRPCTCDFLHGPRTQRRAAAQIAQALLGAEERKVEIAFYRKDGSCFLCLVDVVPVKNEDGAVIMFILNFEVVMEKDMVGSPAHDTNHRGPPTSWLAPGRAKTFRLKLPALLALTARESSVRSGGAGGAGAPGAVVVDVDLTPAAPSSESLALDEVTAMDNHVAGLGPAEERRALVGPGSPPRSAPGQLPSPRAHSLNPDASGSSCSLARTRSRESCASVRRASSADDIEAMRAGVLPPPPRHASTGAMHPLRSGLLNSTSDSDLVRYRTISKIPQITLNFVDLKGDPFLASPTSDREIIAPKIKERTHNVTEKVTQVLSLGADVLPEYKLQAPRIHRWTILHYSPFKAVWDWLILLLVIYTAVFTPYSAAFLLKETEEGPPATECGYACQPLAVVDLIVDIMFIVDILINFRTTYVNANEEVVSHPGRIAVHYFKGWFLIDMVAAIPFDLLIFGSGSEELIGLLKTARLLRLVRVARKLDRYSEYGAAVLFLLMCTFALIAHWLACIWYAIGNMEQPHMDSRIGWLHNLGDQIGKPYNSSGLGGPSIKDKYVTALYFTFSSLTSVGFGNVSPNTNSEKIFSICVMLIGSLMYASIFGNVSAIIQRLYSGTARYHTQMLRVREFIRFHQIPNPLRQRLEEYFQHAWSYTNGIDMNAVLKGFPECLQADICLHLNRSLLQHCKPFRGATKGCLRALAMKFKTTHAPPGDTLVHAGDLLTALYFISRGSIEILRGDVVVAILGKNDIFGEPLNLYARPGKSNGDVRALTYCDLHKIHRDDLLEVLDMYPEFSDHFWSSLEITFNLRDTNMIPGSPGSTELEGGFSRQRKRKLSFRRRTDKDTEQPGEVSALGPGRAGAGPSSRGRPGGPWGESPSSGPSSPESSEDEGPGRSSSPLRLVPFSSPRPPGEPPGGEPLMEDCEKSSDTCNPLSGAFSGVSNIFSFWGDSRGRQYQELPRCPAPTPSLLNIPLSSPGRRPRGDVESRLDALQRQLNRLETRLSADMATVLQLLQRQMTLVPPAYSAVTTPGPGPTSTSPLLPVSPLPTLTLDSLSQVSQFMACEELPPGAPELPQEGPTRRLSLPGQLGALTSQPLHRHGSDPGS
Tumor necrosis factor (Homo sapiens), sequence (P01375 whole entry, looked up): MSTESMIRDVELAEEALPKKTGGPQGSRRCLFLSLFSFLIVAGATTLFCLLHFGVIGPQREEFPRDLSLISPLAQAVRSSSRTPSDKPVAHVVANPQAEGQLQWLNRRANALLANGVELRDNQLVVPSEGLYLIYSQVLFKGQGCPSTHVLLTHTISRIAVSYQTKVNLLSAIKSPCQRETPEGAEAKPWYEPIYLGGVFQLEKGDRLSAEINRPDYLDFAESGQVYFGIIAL

c1ccc2c(c1)[nH]c1ccccc12
2.28% and -6.27%: max response [5]
-0.129% and 3.48%: max response [8]
-0.442% and 48.8%: max response [1]
inactive: Potency [2] | outcome [3] | outcome [4] | outcome [6] | outcome [7] | max response [9] 0.549% and -19.1% | activity change % (negative = inhibition) [10] 1.02% and -10.3% | Potency [11] | Potency [12] | activation [13] 0.0697% and -3.97% | Potency [14] | outcome [15] | activation [16] 0.0505% and 2.39% | max response [17] 5.12% and 0.259% | Potency [18] | max response [19] -11% and -21.8% | max response [20] -7.42% and -16.3% | max response [21] -0.192% and 1.32% | outcome [22]
